# Article PMC4081100, “A DNA-binding-site landscape and regulatory network analysis for NAC transcription factors in Arabidopsis thaliana”
# Target: GST-WRKY1(266-371) (Arabidopsis thaliana, UniProt Q9SI37 266-371)
# Experiment: universal protein binding microarray (PBM); transcription factors of Arabidopsis thaliana; high values mean tight binding
# Details: protein: recombinant; tags: GST; dsDNA, one strand shown
# In short: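 Protein amounts were determined by A280 or anti-GST western blot after glutathione–Sepharose 4B purification of GST-tagged proteins induced in cells, with zinc acetate included for zinc-finger proteins. Duplicate runs at 200 to 500 nM final were done on custom all-10-mer Agilent 4 × 180K arrays made double-stranded by primer extension. The normalised enrichment score (E-score) over gapped and ungapped 8-mers is the measure of binding.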
# Sequence of GST-WRKY1(266-371) (Q9SI37 266-371): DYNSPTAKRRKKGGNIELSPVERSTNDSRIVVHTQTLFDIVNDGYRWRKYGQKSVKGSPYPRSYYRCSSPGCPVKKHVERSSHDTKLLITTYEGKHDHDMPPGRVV
row,Sequence,binding signal [E-score]
1,AGTCAGCC,0.415
2,AGTCAACC,0.486
3,ACCGGTCA,0.463
4,GCTGACCC,0.444
5,CTAGGTCA,0.428
6,GAGTCAGA,0.419
7,CGATGACC,0.414
8,GGTCAGAA,0.444
9,GTCAGCAA,0.403
10,CCGGGTCA,0.443
11,ATGGTCAG,0.421
12,ATTGACCC,0.478
13,CTGACCGA,0.439
14,GGGGGTCA,0.423
15,CGAGTCAA,0.477
16,GACTTTGA,0.432
17,ACCTTGAC,0.472
18,GTGGACCA,0.418
19,ATCTTGAC,0.47

row,Sequence,binding signal [E-score]
1,CATTGACC,0.491
2,CGGTCTTC,0.438
3,CCATTGAC,0.473
4,GGTCAGCA,0.456
5,TCGAGTCA,0.417
6,AGAGGTCA,0.425
7,CGGTCAGA,0.46
8,CAGTCAGC,0.406
9,GACGGTCA,0.462
10,CGCTGACC,0.474
11,GCGGGTCA,0.421
12,TCGGGTCA,0.434
13,AGTGGTCA,0.436
14,GTCGGTCA,0.45
15,CAGGTCAG,0.418
16,GACCGGTC,0.445
17,CAGGGTCA,0.403
18,CCGGTCAA,0.493
19,GCCGGTCA,0.459
